Source: PubChem
Most compounds without a hit are left out; they make up all but 2.2% or so of the library.
A549 viability = kills or reduces viability of A549 cells in Nrf2 counter-screen; actives 0.16% (n = 390,000); A549 ARE-Fluc cells, CellTiter-Fluor viability, 18-24 h; Potency, µM (doses to about 46 µM), most hits filed as inhibitors
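Cytotoxicity counterscreen: CellTiter-Fluor fluorescence was measured in A549 ARE_Fluc cells after 18-24 h of compound exposure in a concentration series. The subsequent BugLite luminescent read reports ARE-luciferase activity.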
Nrf2 inh = Nrf2 pathway inhibition. Potency, µM (doses to about 46 µM), actives largely listed as inhibitors. actives 2.1% (n = 360,000). A549 ARE-Fluc reporter, luciferase luminescence, 18-24 h. AID 504444; note: nearly all actives have a fitted effect of over 60% in size
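Cells were seeded and rested 2 h, then exposed to compounds for 18-24 h. CellTiter-Fluor was read first as a viability measure. BugLite was added 15 min before the final luminescent read of ARE-luciferase activity in A549 cells.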
Nrf2 ARE act = activators of Nrf2 (ARE) signaling. AREc32 ARE-luciferase reporter (MCF7-derived line), luminescence, 24 h. Potency, µM (series often up to 46.1 µM), actives largely listed as activators. actives 0.31% (n = 410,000). AID 624171; note: nearly all actives have a fitted effect of over 65% in size
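Nrf2 activation is followed as ARE-luciferase induction in the AREc32 line after one day of compound treatment; luminescence is read with Steady-Glo.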
Pin1 inhibitor = human Pin1 inhibition; Q13526; Pin1 FP peptide displacement, HiFluor488, 10 min; Potency, µM (doses to about 115 µM), usual class: inhibitors; actives 0.009% (n = 390,000); AID 504891; active = well fitted inhibition curve with a large enough effect in the polarisation, with a control signal flat, not every such curve was filed as active; inconclusive = small, poorly fitted or top-dose-only effect, or effect the other way, or a change in a side signal; inactive = no such curve, though single readings can be large or run the other way; the % refers to the polarisation
Target sequence (Q13526 whole entry, looked up): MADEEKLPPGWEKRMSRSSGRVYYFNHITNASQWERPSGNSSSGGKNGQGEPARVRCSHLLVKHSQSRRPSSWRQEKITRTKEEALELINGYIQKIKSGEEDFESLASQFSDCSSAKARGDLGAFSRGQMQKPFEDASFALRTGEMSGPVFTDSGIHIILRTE
Numbers stand for hits; n = inactive; u = inconclusive; x = no result shown. Unless noted, calls come from the whole dose curve; as a rule, active = well fitted curve in the direction sought with a large enough effect; inconclusive = small, poorly fitted or top-dose-only effect, or another doubt; inactive = no such curve, though single readings can be large; an effect the other way counts as inactive or inconclusive.

SMILES	A549 viability	Nrf2 inh	Nrf2 ARE act	Pin1 inhibitor
O=C(c1ccc(S(=O)(=O)Nc2cccc(C(F)(F)F)c2)cc1)N1CCOCC1	n	u	n	n
S=C(NCC1CCCO1)N1CCN(c2nc(-c3ccccc3)cs2)CC1 (stereo not given)	n	13µM	n	n
CC[n+]1c(/C=C/c2cc([N+](=O)[O-])ccc2O)ccc2ccccc21	n	u	n	n
O=C(Nc1cc(Cl)ccc1-n1cncn1)c1ccc([N+](=O)[O-])o1	n	n	12.6µM	n
COc1ccc(C2CC(c3cccc(C(F)(F)F)c3)=NN2c2ccc(S(N)(=O)=O)cc2)cc1 (stereo not given)	n	23µM	n	u
Cc1cccc(NC(=O)COc2ccc(-c3nn(C)c(=O)c4ccccc34)cc2)c1	u	23µM	n	n
N#Cc1c(Cl)nsc1NC(=O)c1ccccc1	u	2.59µM	n	n
CCOc1ccc(N(C)S(=O)(=O)c2ccc(C)c(C(=O)NCc3cccs3)c2)cc1	n	16µM	n	n
Cc1noc2ncnc(N3CCN(c4ccc(F)cc4)CC3)c12	n	7.3µM	n	n
CC(=O)OCC(NC(=O)C(COCc1ccccc1)NC(=O)OC(C)(C)C)C1OC(n2cc(F)c(=O)[nH]c2=O)C(OC(C)=O)C1OC(C)=O (stereo not given)	n	n	x	n
Cc1sc(NC(=O)CSc2nnc(-c3ccccc3)o2)c(C#N)c1C	n	u	n	n
CCc1ccc(NC(=S)N(Cc2ccc(Cl)cc2)Cc2ccc(C(=O)O)cc2)cc1	n	n	n	n
Cc1ccc2c(Sc3ccccc3)c(C(=O)NCc3ccccc3F)[nH]c2c1	n	n	n	n
CC1CCN(c2c(NCc3ccc(C(=O)N4CCN(C5CCCCC5)CC4)cc3)c(=O)c2=O)CC1	n	n	n	n
Cc1cc(C)cc(NC(=O)Cn2c(C)cc(C)c(C#N)c2=O)c1	n	x	n	n
CCOC(=O)c1ccccc1NC(=O)c1sc2ccccc2c1Cl	n	u	n	n
Cc1ccc(NC2=C/C(=N/S(=O)(=O)c3cccs3)c3ccccc3C2=O)cc1	u	u	n	n
NC(=S)NN=C1CSSC1	x	x	10µM	x
Nc1ccc(S(=O)(=O)N2CCN(S(=O)(=O)c3c(F)cccc3F)CC2)cc1	n	n	x	n
COC(=O)c1ccc(NC(=O)CCc2c(C)nc3c(c(C)nn3C(C)(C)C)c2C)cc1	n	u	n	n
O=C(C=Cc1ccccc1O)c1ccccc1O	n	n	14.1µM	n
Cc1ccc(/C=C/C(=O)c2ccccc(=O)c2O)c(C)c1	u	20.6µM	n	n
C[C@H](NC(=O)c1ccccc1)C(=O)N1CCN(Cc2ccc3c(c2)OCO3)CC1	n	n	n	n
Cc1ccc(C)c(N2CCN(C(=O)C3CCN(C(=O)c4cc5sccc5n4C)CC3)CC2)c1	u	21µM	n	n
CCc1noc(C)c1C(=O)N1CCN(c2ccc([N+](=O)[O-])cc2)CC1	x	x	n	x
SMILES	A549 viability	Nrf2 inh	Nrf2 ARE act	Pin1 inhibitor
COc1ccccc1CNC(=O)c1ccc(-c2nc(CN3CCc4ccccc43)c(C)o2)cc1	n	x	n	n
COc1cc(C(=O)NC(=S)Nc2ccccc2N2CCCC2)cc(OC)c1OC	n	18µM	n	n
Cn1c(C(=O)N2CCN(c3cccc(C(F)(F)F)c3)CC2)cc2sccc21	n	26µM	n	u
Cc1oc2ncn(CC(C)C)c(=O)c2c1C(=O)Nc1cc(F)ccc1F	n	n	n	n
CNC(=S)N1CCN(c2nc(-c3cccc(OC)c3)cs2)CC1	n	18µM	n	n
CC(=O)NN1C(=O)/C(=C\c2ccccc2)SC1=S	n	n	u	n
Cc1cccc2sc(NNC(=O)c3ccc(S(=O)(=O)N4CCCC(C)C4)cc3)nc12 (stereo not given)	n	u	n	n
O=C(CCc1ccccc1)NC(NC(=S)Nc1ccc(Cl)cc1)C(Cl)(Cl)Cl (stereo not given)	u	14.6µM	n	n
CCOC(=O)c1cccc(NC(=O)Cn2c(=O)c3cccn3c3ccccc32)c1	n	12µM	n	n
NC(=O)C1CCN(c2ccc(S(=O)(=O)N3CCC(Cc4ccccc4)CC3)cn2)CC1	n	1.6µM	n	n
Cc1ccc(CNC(=O)C(C)n2c(=O)cc(-c3ccccc3)c3c(C)nn(C)c32)cc1 (stereo not given)	n	n	n	n
COc1cc(NC(=O)CSc2nnc3c4ccccc4n(C)c3n2)cc(OC)c1OC	n	n	x	u
O=S(=O)(Nc1cc(O)cc2cccnc12)c1ccc(Cl)s1	n	n	x	u
